This is part of a sample that, as a whole, favours compounds with a hit. Of some 79,000 tested, about 15% had one in any assay. The source made the active and inactive calls. No stated cut-off is given here; in the data, active means growth inhibition above about 70%; inactive means the rest.
What was measured:
[1] = NCI Yeast Anticancer Drug Screen. Data for the rad50 strain (AID 155);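 further: 0% = growth of vehicle-only cultures of the same strain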; details: S. cerevisiae rad50 strain growth inhibition; at 50.0 µM; hits give high values
In short: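 Compounds were tested on a yeast strain with an engineered DNA damage repair alteration; the reported value is growth inhibition normalised to vehicle treatment.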

[2] = NCI Yeast Anticancer Drug Screen. Data for the mec2-1 strain (AID 157); details: S. cerevisiae mec2-1 strain, at 50.0 µM, hits give high values
In short: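 Cells of the genetically defined mec2-1 yeast strain are incubated with test compound. Inhibition of growth is calculated against vehicle-treated controls.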

[3] = NCI Yeast Anticancer Drug Screen. Data for the sgs1 mgt1 strain (AID 161);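 further: 0% = growth of cultures given vehicle only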; details: S. cerevisiae sgs1 mgt1 strain, at 50.0 µM, hits give high values
In short: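 Inhibition of yeast growth, normalised to vehicle-treated controls, is reported for a strain bearing genetic alterations in DNA damage repair.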

[4] = NCI Yeast Anticancer Drug Screen. Data for the cln2 rad14 strain (AID 165);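 further: 0% = growth equal to vehicle treated cultures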; details: S. cerevisiae cln2 rad14 strain, at 50.0 µM, hits give high values
In short: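 The screen exposed genetically defined yeast (cln2 rad14) to test compounds and scored growth inhibition relative to vehicle-treated controls.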

[5] = NCI Yeast Anticancer Drug Screen. Data for the bub3 strain (AID 167); details: S. cerevisiae bub3 mutant strain, at 50.0 µM, hits give high values
In short: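 Growth of a checkpoint-deficient yeast mutant is measured after compound exposure. Values represent inhibition relative to vehicle.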

[6] = NCI Yeast Anticancer Drug Screen. Data for the mlh1 rad18 strain (AID 175); details: S. cerevisiae mlh1 rad18 strain growth inhibition; at 50.0 µM; hits give high values
In short: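 Compound-treated yeast growth, normalised to vehicle controls. Strain bears defined DNA repair mutations.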

Measured: growth inhibition

CCc1nnc2ncccn12
inactive: [1] -1.15% | [2] -10.9% | [3] 4.25% | [4] -5.95% | [5] 10.4% | [6] -2.9%

CCOC(=O)CCC(Cl)(Cl)Cl
inactive: [1] 14% | [2] -9.95% | [3] -1.45% | [4] -39% | [5] -7.85% | [6] 9.2%

COC(=O)Cc1c(C(=O)OC)c(O)cc(O)c1C(=O)OC
inactive: [1] 5.85% | [2] 5.25% | [3] -10.2% | [4] -14.4% | [5] 12.3% | [6] -5.85%

CC1OC1C(=O)C1(O)C(C)C(O)C23OC2(C(O)c2c(O)cccc2C3=O)C1O (centres undefined)
inactive: [1] 6.75% | [2] -21.8% | [3] 8.65% | [4] -1.1% | [5] -0.7% | [6] 10.3%

C[N+]([O-])=C(c1ccccc1)c1ccccc1
inactive: [1] -15.7% | [2] 5.55% | [3] -9.4% | [4] 4.5% | [5] -30.8% | [6] -4.9%

O=C(O)CCc1nc2c(n1Cc1ccccc1)C(=O)c1ccccc1C2=O
inactive: [1] 28.4% | [2] 21.3% | [3] 43.3% | [4] 44.7% | [5] 41.1% | [6] 13%

Cn1c(=O)c(Br)c(C=O)n(CCO[N+](=O)[O-])c1=O
inactive: [1] -8.25% | [2] 32% | [3] 3.85% | [4] 15.6% | [5] 38.6% | [6] -27.6%

CC(=O)C1C(=O)OC2C3C=CC(C3)C2C1=O (centres undefined)
inactive: [1] 14.9% | [2] 21.1% | [3] 0.9% | [4] -4.7% | [5] 20.1% | [6] 42.6%

CCOC(=O)Cc1ccc(-c2csc(Nc3ccc(Cl)cc3)n2)cc1
inactive: [1] 49.9% | [2] 22.4% | [3] 35% | [4] 24.2% | [5] 24.8% | [6] 48.9%

c1ccnnc1
inactive: [1] 15.9% | [2] -29% | [3] 4.8% | [4] -10.2% | [5] -0.4% | [6] 4.25%

O=C(CC1C(=O)Nc2ccccc2S1(=O)=O)Nc1cc(Cl)ccc1Cl (centres undefined)
inactive: [1] 0.15% | [2] -30.8% | [3] 7.25% | [4] 15.1% | [5] 4.5% | [6] -12.3%

O=C(COc1c(Cl)c(Cl)c(Cl)c(Cl)c1Cl)Nc1cccc(Cl)c1
inactive: [1] 18.9% | [2] 2% | [3] 5.25% | [4] 15.2% | [5] 21.3% | [6] 22.8%

CNC(=O)C(c1ccccc1)C(O)c1ccccc1 (centres undefined)
inactive: [1] 10.8% | [2] -3.7% | [3] -11.4% | [4] 10.4% | [5] -0.15% | [6] -10.5%

CN(C)c1ccc(/C=C(\NC(=O)c2ccccc2)C(=O)NC(CC(=O)O)C(=O)O)cc1 (centres undefined)
inactive: [1] 10.2% | [2] 1.45% | [3] 17.9% | [4] 7% | [5] -0.25% | [6] -0.55%

CSCCCCCSC
inactive: [1] 0.6% | [2] -27.1% | [3] -25.3% | [4] 0.45% | [5] -3.75% | [6] 0.55%

O=CN(Cc1cnccn1)Cc1cnccn1
inactive: [1] -2.8% | [2] 7.3% | [3] -6.75% | [4] -33.1% | [5] 7% | [6] -14.2%

O=C(CC(=O)c1ccc(Cl)s1)C(=O)NC1C2CC3CC(C2)CC1C3 (centres undefined)
inactive: [1] -15% | [2] 15.9% | [3] 7.9% | [4] -26.6% | [5] 12.2% | [6] 3.55%

CCOC(=O)/C=C/C1(CCOC(C)=O)CCCCC1
inactive: [1] 12.8% | [2] -27.8% | [3] -2.9% | [4] 21% | [5] -4% | [6] 14.9%

FC(F)(F)c1nnc(-c2ccccc2)nn1
inactive: [1] -8.8% | [2] -16.1% | [3] -11.4% | [4] -36.6% | [5] -14.8% | [6] -8.5%

From PubChem BioAssay (NCI)
